PubChem BioAssay AID1159580 (chemical genetic matrix, 2015)
Hit rate of the full screen: of about 5,500 compounds, about 2,000 (36%) were called active. Another 18% or so got no clear call; they are omitted. Rule as the data show it: active = normalized growth mostly below about 0.91 (no sharp cut-off); inconclusive = no clear call, values can overlap the other calls; inactive = mostly above about 0.92. The list shows a part of the results.

Test: chemical genetic growth profiling, strain panel (AID 1159580);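 also: tested at 20 µM; growth read once vehicle control cultures reached saturation at 30 °C; 1 = growth at the plate median or of vehicle wells; lower values mean less growth of the strain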
Details: S. cerevisiae deletion strains, growth OD
[1] = locus YAL013W, strain DEP1, active compounds read low
[2] = locus YAL040C, strain CLN3, active compounds read low
[3] = locus YCL061C, strain MRC1 (second series), active compounds read low
[4] = locus YDR363W, strain ESC2, active compounds read low
[5] = locus YER002W, strain NOP16, active compounds read low
[6] = locus YNL153C, strain GIM3, active compounds read low
[7] = locus YNL175C, strain NOP13, active compounds read low
[8] = locus YNL197C, strain WHI3, active compounds read low
[9] = locus YNL224C, strain SQS1, active compounds read low
[10] = locus YOR083W, strain WHI5 (second series), active compounds read low
[11] = locus YPL241C, strain CIN2, active compounds read low
[12] = locus YAR019C, strain CDC15, active compounds read low
[13] = locus YBL105C, strain PKC1, active compounds read low
[14] = locus YBR135W, strain CKS1, active compounds read low
[15] = locus YBR136W, strain MEC1, active compounds read low
[16] = locus YBR160W, strain CDC28, active compounds read low
[17] = locus YDL017W, strain CDC7, active compounds read low
[18] = locus YDL028C, strain MPS1, active compounds read low
[19] = locus YDL101C, strain DUN1, active compounds read low
[20] = locus YDL108W, strain KIN28, active compounds read low
[21] = locus YDL132W, strain cdc53, active compounds read low
[22] = locus YDL214C, strain PRR2, active compounds read low
[23] = locus YDR052C, strain DBF4, active compounds read low
[24] = locus YDR054C, strain cdc34, active compounds read low
[25] = locus YDR226W, strain ADK1, active compounds read low
[26] = locus YDR477W, strain SNF1, active compounds read low
[27] = locus YER123W, strain YCK3, active compounds read low
[28] = locus YER133W, strain GLC7, active compounds read low
[29] = locus YFL009W, strain cdc4, active compounds read low
[30] = locus YFL029C, strain CAK1, active compounds read low
[31] = locus YFR003C, strain YPI1, active compounds read low
[32] = locus YFR019W, strain FAB1, active compounds read low
[33] = locus YFR028C, strain CDC14, active compounds read low
[34] = locus YGR040W, strain KSS1, active compounds read low
[35] = locus YGR052W, strain FMP48, active compounds read low
[36] = locus YGR092W, strain DBF2, active compounds read low
[37] = locus YHR030C, strain SLT2, active compounds read low
[38] = locus YHR079C, strain IRE1, active compounds read low
[39] = locus YHR082C, strain KSP1, active compounds read low
[40] = locus YHR205W, strain SCH9, active compounds read low
[41] = locus YIL147C, strain SLN1, active compounds read low
[42] = locus YJL095W, strain BCK1, active compounds read low
[43] = locus YJL128C, strain PBS2, active compounds read low
[44] = locus YJL157C, strain FAR1, active compounds read low
[45] = locus YJR016C, strain ILV3, active compounds read low
[46] = locus YJR066W, strain TOR1 (second series), active compounds read low
[47] = locus YJR066W, strain TOR1, active compounds read low
[48] = locus YKL048C, strain ELM1, active compounds read low
[49] = locus YKL067W, strain YNK1, active compounds read low
[50] = locus YKL101W, strain HSL1, active compounds read low
[51] = locus YKL193C, strain SDS22, active compounds read low
[52] = locus YKL203C, strain TOR2, active compounds read low
[53] = locus YLR113W, strain HOG1, active compounds read low
[54] = locus YLR133W, strain CKI1, active compounds read low
[55] = locus YLR403W, strain SFP1, active compounds read low
[56] = locus YML070W, strain DAK1, active compounds read low
[57] = locus YMR001C, strain CDC5, active compounds read low
[58] = locus YMR205C, strain PFK2 (second series), active compounds read low
[59] = locus YMR277W, strain FCP1, active compounds read low
[60] = locus YNL006W, strain LST8, active compounds read low
[61] = locus YNL020C, strain ARK1, active compounds read low
[62] = locus YNL161W, strain CBK1, active compounds read low
[63] = locus YNL183C, strain NPR1, active compounds read low
[64] = locus YNL207W, strain RIO2, active compounds read low
[65] = locus YNL222W, strain SSU72, active compounds read low
[66] = locus YNL307C, strain MCK1 (second series), active compounds read low
[67] = locus YOL078W, strain AVO1, active compounds read low
[68] = locus YOL136C, strain PFK27, active compounds read low
[69] = locus YOR061W, strain CKA2, active compounds read low
[70] = locus YOR119C, strain RIO1, active compounds read low
[71] = locus YOR231W, strain MKK1, active compounds read low
[72] = locus YOR329C, strain SCD5, active compounds read low
[73] = locus YPL031C, strain PHO85, active compounds read low
[74] = locus YPL153C, strain RAD53, active compounds read low
[75] = locus YPL204W, strain HRR25, active compounds read low
[76] = locus YPL209C, strain IPL1, active compounds read low
[77] = locus YPL256C, strain CLN2, active compounds read low
[78] = locus YPR025C, strain CCL1, active compounds read low
[79] = locus YPR106W, strain ISR1, active compounds read low
[80] = locus YPR111W, strain DBF20, active compounds read low
[81] = strain NNK1, active compounds read low
[82] = strain TSCII, active compounds read low

Measured: normalized growth

CN=C(N)NCCC[C@H](N)C(=O)O
inactive: [1] 1.02 | [2] 0.993 | [3] 1.03 | [4] 1.04 | [5] 0.992 | locus YMR263W, strain SAP30, active compounds read low 0.99 | [6] 1.02 | [7] 1.01 | [8] 1.01 | [9] 1.01 | [10] 1.01 | [11] 1

COc1cccc2c1[C@@H]1CN(CCCCn3c(=O)[nH]c4c(sc5ncc(-c6ccccc6)nc54)c3=O)C[C@@H]1CO2
inactive: [1] 0.921 | [2] 0.969 | [3] 0.962 | locus YDR150W, strain NUM1, active compounds read low 1.01 | [4] 0.963 | [5] 1.01 | locus YNL128W, strain TEP1, active compounds read low 1.02 | [6] 0.929 | [7] 1.03 | [8] 1 | [9] 1 | [10] 0.93 | [11] 0.984
active: locus YPL055C, strain LGE1, active compounds read low 0.781

Cc1nc(C(F)(F)F)ccc1-c1nnc(SC(=O)c2ccc(Cl)cc2)o1
active: [12] 0.875 | [13] 0.883 | [14] 0.884 | [15] 0.888 | [16] 0.878 | [17] 0.882 | [18] 0.884 | [19] 0.866 | [20] 0.882 | [21] 0.877 | [22] 0.648 | [23] 0.886 | [24] 0.857 | [25] 0.867 | [27] 0.49 | [29] 0.868 | [30] 0.872 | [31] 0.879 | [33] 0.881 | [37] 0.358 | [38] 0.442 | [39] 0.617 | [40] 0.348 | [41] 0.885 | [43] 0.747 | [45] 0.87 | [46] 0.393 | [48] 0.785 | [49] 0.641 | [50] 0.639 | [51] 0.874 | [53] 0.229 | [54] 0.684 | [56] 0.604 | [57] 0.875 | [58] 0.682 | [59] 0.876 | [60] 0.888 | [61] 0.655 | [62] 0.865 | [63] 0.566 | [64] 0.874 | [65] 0.877 | [66] 0.589 | [67] 0.874 | [68] 0.604 | [69] 0.644 | [71] 0.454 | [72] 0.877 | [76] 0.877 | [77] 0.334 | [78] 0.877 | [79] 0.833 | [80] 0.803 | [81] 0.786 | [82] 0.865
inactive: [26] 0.82 | [28] 0.792 | [32] 0.81 | [34] 0.831 | [35] 0.638 | [36] 0.568 | [42] 0.532 | [44] 0.764 | [47] 0.631 | [52] 0.862 | [55] 0.818 | [70] 0.909 | [73] 0.81 | [74] 0.837 | [75] 0.782

Cc1nc(C(F)(F)F)ccc1C(=O)Sc1nnc(-c2ccc(C(F)(F)F)nc2C)o1
inactive: [12] 0.946 | [13] 0.95 | [14] 0.954 | [15] 0.955 | [16] 0.952 | [17] 0.951 | [18] 0.955 | [19] 0.961 | [20] 0.952 | [21] 0.956 | [22] 0.901 | [23] 0.949 | [24] 0.939 | [25] 0.946 | [26] 0.943 | [27] 0.858 | [28] 0.936 | [29] 0.946 | [30] 0.947 | [31] 0.952 | [32] 0.976 | [33] 0.959 | [34] 0.956 | [35] 0.929 | [36] 0.864 | [38] 0.737 | [39] 0.962 | [40] 0.732 | [41] 0.952 | [42] 0.861 | [43] 0.902 | [44] 0.945 | [45] 0.952 | [46] 0.716 | [47] 0.935 | [48] 0.937 | [49] 0.893 | [50] 0.886 | [51] 0.949 | [52] 0.989 | [54] 0.924 | [55] 0.945 | [56] 0.89 | [57] 0.953 | [58] 0.918 | [59] 0.951 | [60] 0.959 | [61] 0.889 | [62] 0.936 | [63] 0.905 | [64] 0.942 | [65] 0.954 | [66] 0.868 | [67] 0.949 | [68] 0.876 | [69] 0.887 | [70] 1.02 | [71] 0.802 | [72] 0.953 | [73] 0.94 | [74] 0.963 | [75] 0.934 | [76] 0.95 | [78] 0.949 | [79] 0.951 | [80] 0.919 | [81] 0.928 | [82] 0.943
active: [37] 0.617 | [53] 0.515 | [77] 0.605
